Assay outcomes (PubChem BioAssay)
Tb PYK inh: qHTS of Trypanosoma Brucei Inhibitors; TbPYK enzyme, Kinase-Glo Plus ATP luminescence, 45 min; Potency, µM (titrated, usually from 76.8 µM), without a hit: top-dose activity, negative = inhibition, most hits filed as inhibitors; pyruvate kinase (Trypanosoma brucei), Q57TT1; actives 0.12% (n = 410,000); further: potency means the concentration at half of the fitted maximal effect; on the % scale 0 is the no-effect control and ±100 the full control effect; nearly all actives have a fitted effect of over 50% in size
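T. brucei PYK with substrate was exposed to pin-transferred compounds across a concentration series, then started with 130 uM ADP (final). After 45 min at room temperature, Kinase-Glo Plus luminescence was read, normalized and curve-fitted.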
Cycloheximide cs: Cycloheximide Counterscreen for Small Molecule Inhibitors of Shiga Toxin | max response, % | cell reporter, cycloheximide protein synthesis inhibition counterscreen | actives 12% (n = 300,000); in the data active means max response mostly above about 13%, no sharp cut-off; inactive means mostly below about 14%; further: read at 38.3 µM for the half of the compounds with a filed dose; 0% is about no effect
Shiga inhibitor: A qHTS for Small Molecule Inhibitors of Shiga Toxin. actives 9.2% (n = 290,000). inhibition, % at 38.7 µM. Vero cells, Shiga toxin protein synthesis inhibition reporter; in the data active means inhibition mostly above about 28%, no sharp cut-off; inactive means mostly below about 43%; further: 0% is about no effect
LmPK inh: qHTS Assay for Inhibitors of Leishmania Mexicana Pyruvate Kinase (LmPK); actives 0.37% (n = 290,000); Q27686; purified LmPK, Kinase-Glo ATP luminescence, 1 h; Potency, µM (series often up to 57.5 µM), for inactives: top-dose activity change, negative = inhibition, actives largely listed as inhibitors; further: potency means the concentration at half of the fitted maximal effect; on the % scale 0 is the no-effect control and ±100 the full control effect
Target sequence (Q27686 whole entry, looked up): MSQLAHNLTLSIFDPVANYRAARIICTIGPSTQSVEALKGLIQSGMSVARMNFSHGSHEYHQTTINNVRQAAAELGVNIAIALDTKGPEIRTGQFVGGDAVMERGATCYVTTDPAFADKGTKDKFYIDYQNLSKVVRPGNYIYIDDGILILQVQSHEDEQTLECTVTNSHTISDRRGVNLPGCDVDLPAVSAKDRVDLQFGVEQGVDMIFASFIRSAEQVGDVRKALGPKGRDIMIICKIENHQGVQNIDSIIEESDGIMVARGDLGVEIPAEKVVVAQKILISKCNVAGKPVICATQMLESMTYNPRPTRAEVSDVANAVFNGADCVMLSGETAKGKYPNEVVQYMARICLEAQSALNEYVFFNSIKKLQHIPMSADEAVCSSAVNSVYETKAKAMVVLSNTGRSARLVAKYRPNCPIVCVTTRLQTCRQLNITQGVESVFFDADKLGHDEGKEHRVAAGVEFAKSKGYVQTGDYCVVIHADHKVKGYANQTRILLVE
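Purified LmPK (0.1 nM) converted ADP (0.1 mM) to ATP with PEP (0.5 mM) in imidazole buffer pH 7.2 with KCl and MgCl2, 1 h at room temperature. ATP was read by Kinase-Glo luminescence; data normalized to uninhibited and no-enzyme controls.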
SARS PLpro yeast: qHTS of Yeast-based Assay for SARS-CoV PLP; S. cerevisiae expressing SARS-CoV PLpro, growth rescue; Potency, µM (doses to about 32.9 µM), inactives show top-dose activity, positive = growth rescue, hits mostly activators; actives 0.19% (n = 330,000); AID 485353, 2010; calls by dose curve; further: potency means the concentration at half of the fitted maximal effect; 0% is about no effect; nearly all actives have a fitted effect of over 55% in size
NS1 inh: qHTS Assay for Inhibitors of Influenza NS1 Protein Function. actives 0.4% (n = 270,000). Potency, µM (top dose mostly 46.1 µM), inactives show at the top dose activity, positive = more growth; calls by dose curve; further: potency means the concentration at half of the fitted maximal effect; actives are rising curves; nearly all actives have a fitted effect of over 50% in size
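Recovery from NS1-induced slow growth read by OD600 in budding yeast switched to galactose assay medium (pH 6.0, -URA) at 1:100 dilution. Compound 23 nl per well; the matching strain lacking NS1 serves as control.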
* = called active by the depositor; ? = inconclusive; / = not tested or not shown; + = active, no number; ! = not active in a repeat; [ ] = dose if it differs, or a comment. The sample as a whole holds a higher share of hits than the screen did. Unless noted, the call rests on the fitted dose curve; in most records, active means well fitted curve in the direction sought with a large enough effect; inconclusive means small, poorly fitted or top-dose-only effect, or another doubt; inactive means no such curve, though single readings can be large; an effect the other way counts as inactive or inconclusive.

SMILES	Tb PYK inh	Cycloheximide cs	Shiga inhibitor	LmPK inh	SARS PLpro yeast	NS1 inh
O=C(Cc1nc2ccccc2[nH]1)c1ccc([N+](=O)[O-])cc1	3.5%	29.0*	59.9*	-2.7%	0.5%	6.6%
Cc1cc2c(C(C)C)c(O)c(O)c(C=O)c2c(O)c1-c1c(C)cc2c(C(C)C)c(O)c(O)c(C=O)c2c1O	-11.6%	0.8	6.9	6.8%	10µM*	0.355µM*!
CC(C)c1ccc(NC2CCCN(C(=O)CCN3CCOCC3)C2)cc1 (configuration not stated)	3.9%	-3.7	-1.5	-7.0%	-5.4%	0.9%
COc1ccc2cc(CN(Cc3ccco3)Cc3nnnn3C3CCCCC3)c(=O)[nH]c2c1	-1.8%	0.7	-9.3	-1.4%	-8.8%	3.6%
Cc1c(OCC(=O)N(C)C)ccc2c3c(c(=O)oc12)CCCCC3	-7.5%	-1.8	-8.0	3.9%	0.2%	-3.2%
Cc1ccc(CSc2nc(-c3ccc(C(C)(C)C)cc3)nc3cc(=O)[nH]n23)cc1	-5.0%	/	/	/	/	/
O=[N+]([O-])c1cc(S(=O)(=O)N2CCCCC2)ccc1NCCN1CCOCC1	1.1%	-4.5	3.2	20.0%	1.3%	/
CN1CCN(c2nc(-c3ccc(Cl)s3)cs2)CC1	?	46.0*	50.5*	-5.8%	-1.5%	3.4%
COc1ccccc1NC(=O)c1ccc(N)cc1	-3.3%	15.6*	59.6*	9.6%	6.3%	-5.5%
Cc1c(-c2ccccc2)cnc2c(C)cccc12	0.4%	/	/	/	/	/
Cc1ccc(SCCCCN2CCNCC2)cc1	13.7%	36.9*	+	-2.1%	-23.0%	12.4%
Cc1ccc(OCC(=O)c2cc(C)n(-c3ccccc3)c2C)c([N+](=O)[O-])n1	-14.9%	45.5*	64.0*	-1.6%	5.3%	-2.2%
COc1ccccc1-n1cc(C(=O)NCC(=O)N2CCN(c3ccccc3)CC2)c2ccccc2c1=O	0.3%	30.2*	50.1*	2.5%	3.1%	1.2%
N/C(=N\OC(=O)c1cccc(C(F)(F)F)c1)c1cnccn1	3.4%	30.3*	59.2*	0.7%	?	-2.8%
O=C(NC1CC1)c1ccc(CSCc2ccccc2Cl)o1	-6.6%	26.3*	18.1	-4.0%	-3.9%	-20.6%
CC(C)Oc1ccc(S(=O)(=O)N2CCOCC2)cc1NC(=O)C1COc2ccccc2O1 (configuration not stated)	6.6%	/	/	/	-5.7%	/
Cc1cc(-c2nnc(SCCC(=O)Nc3ccccc3)o2)no1	0.2%	34.5*	-12.1	5.1%	-3.2%	-13.4%
CNC(=O)c1nn(-c2ccc(C)cc2)ccc1=O	-0.7%	-2.0	-6.5	5.0%	-2.4%	-1.6%
Cc1cc(C)c2[nH]c(C(=O)Nc3ccc4c(c3)OCO4)cc2c1	-26.4%	15.6*	45.9	2.7%	-5.1%	7.5%
CC1=C(/C=C/C(C)=N\NC(=O)c2ccncc2)C(C)(C)CCC1	-2.9%	13.0*	-10.7	-4.6%	0.5%	-0.5%
COc1cc(NC(=O)c2ccc3nsnc3c2)cc(OC)c1OC	-0.3%	-1.2	-2.0	-2.5%	-2.9%	-0.1%
Cc1ccc(C(=O)NC(=S)Nc2ccccc2C(F)(F)F)cc1	8.3%	14.0	71.0	0.5%	4.4%	-13.2%
CNC(=S)Nc1ccc(-c2nc3ccc(C)cc3s2)cc1	-4.1%	30.1*	95.1*	0.5%	-0.9%	10.4%
Cc1c2cnn(CC(=O)NCCCN3CCCCC3C)c(=O)c2c(C)n1Cc1ccccc1 (configuration not stated)	0.0%	-1.9	12.3	-6.6%	-1.4%	11.5%
CCCN(CCC)CC(O)Cn1cc(/C=C/C(=O)c2ccc(OCC)cc2)c2ccccc21 (configuration not stated)	1.6%	/	/	/	/	/
SMILES	Tb PYK inh	Cycloheximide cs	Shiga inhibitor	LmPK inh	SARS PLpro yeast	NS1 inh
CN(C)C(=O)c1ccc(-n2cnc3ccccc3c2=O)cc1	1.0%	-0.8	18.4	1.4%	-0.7%	/
Cc1cc(C)c2c(n1)sc1c(=O)n(CC(=O)c3ccccc3)cnc12	7.0%	19.3	30.5	2.3%	4.5%	-2.0%
O=C(Nc1ccc(Cl)cn1)c1ccc2nccnc2c1	-1.6%	32.5*	132.3*	-5.9%	-4.7%	-4.3%
N/C(=N\c1nc2ccccc2o1)NC(=O)c1ccccc1	-0.9%	46.5*	49.3*	5.7%	-10.1%	-10.1%
COc1ccc(C(O)c2nc(/C=C/c3ccc(C(F)(F)F)cc3)cs2)cc1 (configuration not stated)	5.5%	/	/	/	/	/
Cc1ccc(C(=O)CSc2nc(-c3ccccc3)nc3c2CCCC3)cc1C	-9.2%	/	/	/	/	/
CCNC(=O)C1(C)CCN(Cc2cccc(Oc3ccccc3)c2)C1 (configuration not stated)	-8.3%	/	/	/	/	/
O=C(O)COc1ccc(/C=C/C(=O)c2ccc(C3CCCCC3)cc2)cc1	3.3%	25.8*	48.9	0.9%	-5.5%	?
CCc1ccc(OCC(=O)N/N=C(\C)c2ccc(O)cc2O)cc1	5.6%	-2.4	-9.6	0.1%	17.0%	-4.5%
Brc1ccc(/C=N/Nc2ccccc2)cc1	-5.8%	42.9*	59.7*	-0.1%	-53.2%	-7.7%
COc1cc(CN(C(=O)c2ccccc2F)C2CCS(=O)(=O)C2)cc(OC)c1OC (configuration not stated)	-0.3%	/	/	/	/	/
CCn1cc(Br)c(C(=O)Nc2ccc(F)cc2F)n1	-8.6%	24.9*	44.6*	-7.3%	-2.1%	-10.6%
CCOc1ccccc1NC(=O)C(CC)n1c(C(=O)OC)cc2occc21 (configuration not stated)	1.9%	/	/	/	/	/
COc1cccc(C(=O)/C=C/c2ccc(N3CCCCC3)c([N+](=O)[O-])c2)c1	-0.5%	29.0*	60.5*	-4.0%	0.8%	-1.5%
CCOC(=O)Cc1csc(NC(=O)COC(=O)/C=C/c2ccc(OC)cc2)n1	4.9%	/	/	/	0.8%	/
Cc1c(C(=O)N2CCOCC2)c(S(=O)(=O)Nc2cccc(C#N)c2)c(C)n1C	-8.3%	-3.1	-8.4	-1.6%	22.3%	-3.4%
Cc1cc(N/N=C/c2ccccc2Br)nc2ccccc12	2.9%	42.5*	74.5*	-0.7%	-46.4%	-2.1%
CC(C)(C)c1ccc(C(=O)N2CCN(C(=O)c3ccco3)CC2)cc1	-1.0%	-3.0	-10.8	6.9%	-1.9%	1.4%
Fc1ccc(-c2nn3c(C4COc5ccccc5O4)nnc3s2)cc1 (configuration not stated)	?	-2.3	6.1	6.7%	?	-96.0%
CC(C)c1nc(CNC(=O)CCc2nnc(-c3ccsc3)o2)cs1	2.7%	9.0	58.3	0.8%	0.3%	-6.6%
CN1C(=S)SC(/[N+]([O-])=C/c2cccnc2)C1(C)C (configuration not stated)	-2.0%	-2.3	-9.2	-6.8%	2.4%	?
Cc1ccc(N=Nc2c(O)c(S(=O)(=O)O)cc3cc(S(=O)(=O)O)ccc23)c(C)c1	/	/	/	/	/	-3.1%
CCCCc1ccc(-c2nn[nH]n2)nc1	-8.3%	/	/	/	/	/
O=C(COc1ccc(-c2nnco2)cc1)Nc1c(F)cccc1F	1.6%	/	/	/	-0.9%	/
